From PubChem BioAssay (EPA / NIEHS)
Results filed as inconclusive are left out. Active and inactive are the calls of the source. Rule for the calls, unless noted: active = hit-call score of the fitted dose curve at least 0.9, where 1 is the maximum; inactive = score below 0.9.

Tests used:
[1] = IUF_NPC1b_proliferation_BrdU_72hr: Leibniz Research Institute for Environmental Medicine (IUF) 72-hour Neural Progenitor Cell Bromodeoxyuridine (BrdU) Proliferation Assay (NPC1b) (AID 2284207)
Outline: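 Luminescent BrdU ELISA measured DNA synthesis during the last 16 h of a 72 h exposure of primary human neural progenitor spheres grown with EGF and FGF. Signal was fitted relative to DMSO controls.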

[2] = IUF_NPC1a_proliferation_area_72hr: Leibniz Research Institute for Environmental Medicine (IUF) 72-hour Neural Progenitor Cell Proliferation Area Assay (NPC1a) (AID 2284208)
Outline: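 Measured in 3D suspension: each well held one primary hNPC sphere grown with EGF and FGF at pH 7.2-7.6. Compound stayed on for 72 h, then area was imaged; spheres lacking growth factors defined reduced proliferation.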

[3] = IUF_NPC1_viability_72hr: Viability Assessment at 72 hours in the Leibniz Research Institute for Environmental Medicine (IUF) Neural Progenitor Cell Proliferation Assay (NPC1) (AID 2284209)
Outline: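 Alamar blue fluorescence (RFU) after 72 h exposure, normalized to DMSO baseline. hNPC spheres from GW 16-19 fetal cortex, single sphere per well in growth-factor medium; no compound renewal.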

[4] = IUF_NPC2c_oligodendrocyte_migration_120hr: Leibniz Research Institute for Environmental Medicine (IUF) 120-hour Neural Progenitor Cell Migration Assay for Oligodendrocyte Migration (NPC2c) (AID 2284297);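 note: O4-positive oligodendrocyte migration distance divided by radial glia migration distance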
Outline: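 Using fetal brain neural progenitor spheres differentiating in N2 medium at 37C, compounds were present for 120 h. Oligodendrocyte migration distance, normalized to radial glia migration, was measured from imaged O4 staining.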

[5] = IUF_NPC2a_radial_glia_migration_120hr: Leibniz Research Institute for Environmental Medicine (IUF) 120-hour Neural Progenitor Cell Migration Assay for Radial Glia Migration (NPC2a) (AID 2284298)
Outline: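 Exposure of 0.3 mm primary hNPC spheres runs day 0 to 120 h with a half-volume medium change at day 3. Fixed cells get Hoechst staining; high-content analysis of nuclear positions yields radial glia migration distance per well, compared against DMSO controls.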

[6] = IUF_NPC2a_radial_glia_migration_72hr: Leibniz Research Institute for Environmental Medicine (IUF) 72-hour Neural Progenitor Cell Migration Assay for Radial Glia Migration (NPC2a) (AID 2284299)
Outline: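 Readout: mean of four manual brightfield measurements of radial glia migration distance (um) at 72 h. hNPC spheres (0.3 mm) exposed to 7 compound concentrations plus solvent control on PDL/laminin, 37C, 5% CO2; activity fitted relative to DMSO.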

[7] = IUF_NPC2b_neuronal_migration_120hr: Leibniz Research Institute for Environmental Medicine (IUF) 120-hour Neural Progenitor Cell Migration Assay for Neuron Migration (NPC2b) (AID 2284300)
Outline: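 Fetal human NPC spheres migrate on PDL/laminin during 120 h compound treatment; neuronal migration distance, glia-normalized, scored versus DMSO control.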

[8] = IUF_NPC3_neuronal_differentiation_120hr: Leibniz Research Institute for Environmental Medicine (IUF) 120-hour Neuronal Differentiation Assay (NPC3) (AID 2284301)
Outline: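 hNPC spheres, PDL/laminin, DMEM/F12 3:1 + 1% N2, 37C, 5% CO2; 7 concentrations + solvent control, 5 d exposure, half-change day 3. Fix 120 h; TUBB3/Hoechst ICC, CNN neuron calling; % neurons vs nuclei, DMSO-normalized.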

[9] = IUF_NPC4_neurite_length_120hr: Leibniz Research Institute for Environmental Medicine (IUF) 120-hour Neuronal Morphology Assay for Neurite Length (NPC4) (AID 2284302)
Outline: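 hNPC spheres (0.3 mm, fetal brain GW 16-19) on PDL/laminin, DMEM:F12 3:1 + 1% N2, 37C 5% CO2; 7 concs + solvent control, day 0-5, half medium change d3; fix 120 h, TUBB3 ICC, mean neurite length um vs DMSO.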

[10] = IUF_NPC4_neurite_area_120hr: Leibniz Research Institute for Environmental Medicine (IUF) 120-hour Neuronal Morphology Assay for Neurite Area (NPC4) (AID 2284305; active = hit-call score of the fitted dose curve at least 0.9, where 1 is the maximum)
Outline: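 hNPC spheres on PDL/laminin, N2 medium, 37C/5% CO2; dosed day 0, half-medium refresh day 3; fixed 120 h; TUBB3/Hoechst ICC, high-content imaging; neurite area = mean pixels per neuron (nuclei excluded); DMSO baseline, max 0.1%.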

[11] = IUF_NPC2-5_cytotoxicity_72hr: Cytotoxicity Assessment at 72 hours in the Leibniz Research Institute for Environmental Medicine (IUF) Neural Progenitor Cell Migration and Differentiation Assay for Cytotoxicity (NPC2-5) (AID 2284306; active = hit-call score of the fitted dose curve at least 0.9, where 1 is the maximum;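 note: LDH release into supernatant measured by resorufin fluorescence marking membrane damage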)
Outline: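 hNPC spheres (0.3 mm), PDL/laminin, DMEM/F12 3:1 + 1% N2; cpd from d0, 7 concs + SC, DMSO max 0.1%; half-medium refresh d3. Readout: supernatant LDH via resorufin fluorescence (RFU), 72 h; gain-of-signal fit.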

[12] = IUF_NPC2-5_cytotoxicity_120hr: Cytotoxicity Assessment at 120 hours in the Leibniz Research Institute for Environmental Medicine (IUF) Neural Progenitor Cell Migration and Differentiation Assay (NPC2-5) (AID 2284307; active = hit-call score of the fitted dose curve at least 0.9, where 1 is the maximum)
Outline: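 Membrane-integrity loss is quantified by LDH in supernatant after five days of exposure of migrating, differentiating human fetal NPC spheres; seven serially diluted concentrations are tested with DMSO kept at or below 0.1%.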

[13] = IUF_NPC2-5_cell_number_120hr: Cell Number Assessment at 120 hours in the Leibniz Research Institute for Environmental Medicine (IUF) Neural Progenitor Cell Migration and Differentiation Assay (NPC2-5) (AID 2284308);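 note: count of Hoechst-stained nuclei in migration zone around plated human neural progenitor spheres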
Outline: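 Seven-point serial dilutions plus solvent control were applied to plated 0.3 mm hNPC spheres at differentiation start, with medium half-replaced at day 3. Nuclei positive for Hoechst in the migration zone were enumerated at 120 h.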

[14] = IUF_NPC2-5_viability_120hr: Viability Assessment at 120 hours in the Leibniz Research Institute for Environmental Medicine (IUF) Neural Progenitor Cell Migration and Differentiation Assay (NPC2-5) (AID 2284312)
Outline: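 Human fetal neural progenitor spheres (0.3 mm) plated on poly-D-lysine/laminin in N2 differentiation medium, exposed 120 h with half-medium refresh at day 3. Viability by alamar blue resazurin fluorescence; 7 concentrations, DMSO max 0.1%.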

[15] = IUF_NPC1_cytotoxicity_72hr: Cytotoxicity Assessment at 72 hours in the Leibniz Research Institute for Environmental Medicine (IUF) Neural Progenitor Cell Proliferation Assay (NPC1) (AID 2284332; active = hit-call score of the fitted dose curve at least 0.9, where 1 is the maximum;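 note: rising LDH signal means more cytotoxicity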)
Outline: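 LDH in supernatant, resazurin→resorufin fluorescence (RFU), 72 h exposure, no re-dosing. Cells: primary hNPC spheres, one per well, EGF+FGF medium, 37C/5% CO2, pH 7.2-7.6. Fit: positive direction vs baseline and dynamic range.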

Measured: AC50

CCCCOCCOP(=O)(O)OCCOCCCC
active: [3] 2.46 µM
inactive: [1] | [2] | [4] | [5] | [6] | [7] | [8] | [9] | [10] | [11] | [12] | [13] | [14] | [15]
